L3MBTL1 inh: inhibitors of human L3MBTL1; Q9Y468; AlphaScreen L3MBTL1–H3K9me1 peptide binding; Potency, µM (series often up to 57.1 µM), actives largely listed as inhibitors; 0.66% of 230,000 active; also: nearly all actives have a fitted effect of over 60% in size
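Read-out is AlphaScreen signal from streptavidin donor and nickel chelate acceptor beads (10 ug/mL final each) bridging L3MBTL1 (50 nM) and biotinylated K9-monomethylated H3(1-15) peptide (75 nM), after 30 min compound exposure at room temperature.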
BAZ2B inh: inhibitors of human BAZ2B bromodomain. Q9UIF8. AlphaScreen BAZ2B-H3K14Ac peptide displacement. Potency, µM (series often up to 114 µM), actives largely listed as inhibitors. 4.4% of 360,000 active; also: nearly all actives have a fitted effect of over 60% in size
Target sequence (Q9UIF8 whole entry, looked up): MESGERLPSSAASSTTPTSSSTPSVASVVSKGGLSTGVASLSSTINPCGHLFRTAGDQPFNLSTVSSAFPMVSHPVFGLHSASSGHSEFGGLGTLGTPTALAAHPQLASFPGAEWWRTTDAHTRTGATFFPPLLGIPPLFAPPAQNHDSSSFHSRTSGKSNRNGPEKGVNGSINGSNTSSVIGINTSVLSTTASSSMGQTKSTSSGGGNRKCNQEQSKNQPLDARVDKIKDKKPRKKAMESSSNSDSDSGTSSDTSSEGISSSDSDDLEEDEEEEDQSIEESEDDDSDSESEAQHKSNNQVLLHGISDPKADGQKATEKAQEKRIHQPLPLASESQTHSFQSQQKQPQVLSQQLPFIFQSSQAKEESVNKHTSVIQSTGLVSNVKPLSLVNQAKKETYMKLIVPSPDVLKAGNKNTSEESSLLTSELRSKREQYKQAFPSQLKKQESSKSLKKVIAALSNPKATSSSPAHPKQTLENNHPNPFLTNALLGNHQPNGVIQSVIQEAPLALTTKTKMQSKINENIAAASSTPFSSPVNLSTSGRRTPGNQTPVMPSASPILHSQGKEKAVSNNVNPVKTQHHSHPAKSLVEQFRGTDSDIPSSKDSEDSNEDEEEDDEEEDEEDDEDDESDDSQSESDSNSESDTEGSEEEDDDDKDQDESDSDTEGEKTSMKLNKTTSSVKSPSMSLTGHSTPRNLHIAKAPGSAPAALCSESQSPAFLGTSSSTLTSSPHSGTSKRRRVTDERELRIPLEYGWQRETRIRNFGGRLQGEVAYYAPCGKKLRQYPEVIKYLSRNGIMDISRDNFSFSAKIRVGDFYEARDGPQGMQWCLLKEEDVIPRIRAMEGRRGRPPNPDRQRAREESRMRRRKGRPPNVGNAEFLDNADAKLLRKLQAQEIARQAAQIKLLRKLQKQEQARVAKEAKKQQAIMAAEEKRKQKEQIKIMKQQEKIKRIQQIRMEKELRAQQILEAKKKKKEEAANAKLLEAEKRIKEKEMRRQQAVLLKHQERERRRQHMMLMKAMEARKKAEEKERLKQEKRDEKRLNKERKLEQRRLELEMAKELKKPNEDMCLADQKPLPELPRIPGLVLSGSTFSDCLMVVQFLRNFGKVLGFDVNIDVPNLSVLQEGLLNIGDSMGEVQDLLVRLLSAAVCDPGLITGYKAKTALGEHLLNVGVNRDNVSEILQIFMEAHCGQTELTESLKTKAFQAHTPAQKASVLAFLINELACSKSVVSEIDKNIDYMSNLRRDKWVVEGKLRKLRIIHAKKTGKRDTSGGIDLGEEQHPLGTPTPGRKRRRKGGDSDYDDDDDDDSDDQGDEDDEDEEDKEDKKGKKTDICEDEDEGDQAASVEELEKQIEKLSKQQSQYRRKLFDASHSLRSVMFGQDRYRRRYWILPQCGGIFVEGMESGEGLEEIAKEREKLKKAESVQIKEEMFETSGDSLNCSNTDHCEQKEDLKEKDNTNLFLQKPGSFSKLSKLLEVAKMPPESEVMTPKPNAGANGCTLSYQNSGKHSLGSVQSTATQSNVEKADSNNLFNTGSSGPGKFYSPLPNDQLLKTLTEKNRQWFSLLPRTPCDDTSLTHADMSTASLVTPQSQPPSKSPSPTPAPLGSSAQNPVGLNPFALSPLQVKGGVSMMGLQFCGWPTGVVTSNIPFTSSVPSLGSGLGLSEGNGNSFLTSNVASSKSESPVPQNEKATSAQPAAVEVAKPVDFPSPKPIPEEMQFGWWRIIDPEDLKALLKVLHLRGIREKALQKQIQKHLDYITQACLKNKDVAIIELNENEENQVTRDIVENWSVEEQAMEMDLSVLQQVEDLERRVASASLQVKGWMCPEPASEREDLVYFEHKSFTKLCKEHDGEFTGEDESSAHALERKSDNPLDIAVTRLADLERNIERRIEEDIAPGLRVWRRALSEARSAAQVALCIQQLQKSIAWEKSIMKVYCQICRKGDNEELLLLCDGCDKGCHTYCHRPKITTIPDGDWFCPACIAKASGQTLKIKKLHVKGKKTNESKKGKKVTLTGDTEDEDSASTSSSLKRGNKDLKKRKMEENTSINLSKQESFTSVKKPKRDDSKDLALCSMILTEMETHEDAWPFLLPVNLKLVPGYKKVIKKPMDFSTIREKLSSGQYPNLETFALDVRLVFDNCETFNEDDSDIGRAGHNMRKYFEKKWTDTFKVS
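AlphaScreen displacement of biotin-H3(5-23)K14Ac peptide (50 nM final) from BAZ2B (50 nM final) in PBS pH 7.4, 0.01% Tween-20; complex preformed 30 min RT, then compounds (top 110 uM) 30 min RT, beads 20 min dark.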
HP1b binding inh: inhibitors of HP1-beta chromodomain binding to methylated histone tails | AlphaScreen HP1-beta / biotin-H3K9me3 peptide binding | Potency, µM (top dose mostly 114 µM), actives largely listed as inhibitors | 0.56% of 390,000 active | AID 540317; also: nearly all actives have a fitted effect of over 70% in size
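HP1-beta protein (50 nM final) preincubated 30 min at room temperature with biotinylated H3(1-18)K9me3 peptide (50 nM) in PBS pH 7.4, 0.01% Tween-20, then compound added for 30 min. AlphaScreen streptavidin donor/nickel chelate acceptor beads (10 ug/mL final), 30 min dark, luminescence read.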
G9a inh-1: blocks human histone lysine methyltransferase G9a | G9a H3K9 monomethylation, AlphaScreen, 2 h | AID 504332 | Q96KQ7 | 8.8% of 350,000 active | Potency, µM (titrated, usually from 102 µM), actives largely listed as inhibitors; also: nearly all actives have a fitted effect of over 75% in size
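AlphaScreen read-out: biotin-H3K9 peptide (500 nM) methylation by 20 nM enzyme with 20 uM SAM, 2 h at room temperature after 15 min compound preincubation; anti-monomethyl H3K9 antibody plus donor/acceptor beads, 10 min dark.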
JMJD2A Tudor: inhibitors of human JMJD2A Tudor domain; O75164; AlphaScreen JMJD2A-Tudor / H3K4me3 peptide binding; Potency, µM (titrated, usually from 114 µM), hits mostly inhibitors; 4.4% of 390,000 active; AID 504339; also: nearly all actives have a fitted effect of over 50% in size
JMJD2E confirm: JMJD2E (human) demethylase inhibition, confirmation. AID 2677. Recombinant JMJD2E, FDH-coupled NADH fluorescence (FDH is formaldehyde dehydrogenase). 93% of 140 active. shares compounds with JMJD2A Tudor. Potency, µM (highest dose often 56.8 µM), actives largely listed as inhibitors
FDH counter: counter-screen for JMJD2E inhibitors: Pseudomonas putida formaldehyde dehydrogenase | shares compounds with JMJD2A Tudor | FDH enzyme assay, NADH fluorescence kinetic | Potency, µM (series often up to 56.7 µM), most hits filed as inhibitors | 10% of 140 active | AID 2680
G9a inh-2: confirmation of human histone methyltransferase G9a inhibitors. shares compounds with JMJD2A Tudor. G9a H3K9 monomethylation, AlphaScreen, 2 h. Potency, µM, usual class: inhibitors. 89% of 370 active. AID 588344; also: nearly all actives have a fitted effect of over 65% in size
RGS4 confirm: confirmation of human RGS4 inhibitors; shares compounds with JMJD2A Tudor; RGS4 GAP activity, Transcreener GDP fluorescence polarization; Potency, µM, hits mostly inhibitors; 80% of 25 active; AID 602388
Of the large screens only hits and unclear results are named; the others gave an inactive call (follow-up assays come after a bar, where shown). Most compounds without a hit are left out; they make up all but 11% or so of the library. Calls follow the shape of the dose curve; as a rule, active = well fitted curve in the direction sought with a large enough effect; inconclusive = small, poorly fitted or top-dose-only effect, or another doubt; inactive = no such curve, though single readings can be large; an effect the other way counts as inactive or inconclusive.

CC(=O)c1c(C)[nH]c(C(=O)CN2CCN(S(=O)(=O)c3ccccc3F)CC2)c1C	none (no result: BAZ2B inh, G9a inh-1)
CCN(CC)c1ccc(NC(=O)COc2ccc(C)cc2)cc1	BAZ2B inh inconclusive, G9a inh-1 1.4µM, JMJD2A Tudor inconclusive | G9a inh-2 2.8
O=C(Nc1cc2c(cc1C(=O)c1ccccc1Br)OCCO2)c1ccccc1	BAZ2B inh inconclusive, G9a inh-1 inconclusive, JMJD2A Tudor inconclusive (no result: L3MBTL1 inh)
Nc1cc(=O)[nH]c(SCC(=O)N2N=C(c3ccc(Cl)cc3)CC2c2ccco2)n1 (stereo not drawn)	BAZ2B inh inconclusive, G9a inh-1 inconclusive
N#Cc1c(N)n(Cc2ccccc2)c(=O)c2cc([N+](=O)[O-])ccc12	none (no result: L3MBTL1 inh)
COC(=O)c1ccccc1NC(=O)CSc1nc2ccccc2nc1Cc1ccc(F)cc1	none (no result: L3MBTL1 inh)
CC(C)OCc1ccc(C(=O)N2CCN(S(=O)(=O)c3ccc(Br)s3)CC2)cc1	G9a inh-1 inconclusive | G9a inh-2 45
c1cncc(-c2nc(-c3ccco3)cs2)c1	BAZ2B inh inconclusive, G9a inh-1 inconclusive, JMJD2A Tudor inconclusive (no result: L3MBTL1 inh) | G9a inh-2 10
Cn1c(SCC(=O)NC2CCCCC2)nnc1-c1cccc(N)c1	G9a inh-1 1.6µM | G9a inh-2 2.8
CCCCC(=O)Nc1ccc(C(=O)NNC(=O)c2ccco2)cc1	none
COCC(=O)Nc1ccc(N(C)C)cc1	G9a inh-1 2.5µM | G9a inh-2 3.2
COc1ccc(C(=O)Nc2ccc(N3CCCC3)cc2)cc1	HP1b binding inh inconclusive, G9a inh-1 1.6µM (no result: L3MBTL1 inh) | G9a inh-2 1.3
CN1CCC(N(C)CC(=O)Nc2cccc(Oc3ccccc3)c2)CC1	BAZ2B inh 50µM, G9a inh-1 inconclusive, JMJD2A Tudor 6.3µM (no result: L3MBTL1 inh) | G9a inh-2 inconclusive
COc1ccc(C(=O)CN2CCN(S(=O)(=O)c3ccc(C(C)C)cc3)CC2)cc1	none (no result: L3MBTL1 inh)
CCc1ccc(-c2csc(NC(=O)COC(=O)CCc3nc4ccccc4s3)n2)cc1	none (no result: HP1b binding inh, JMJD2A Tudor)
COC(=O)Cc1sc(-c2ccccn2)nc1-c1ccccc1	HP1b binding inh inconclusive, G9a inh-1 2.2µM | G9a inh-2 5
CN(C)c1ccc(NC(=O)COC(=O)CCC(=O)c2ccc(F)cc2)cc1	BAZ2B inh inconclusive, G9a inh-1 2.5µM, JMJD2A Tudor inconclusive (no result: L3MBTL1 inh) | G9a inh-2 7.1
CCc1ccc2c(c1)CCCN2C(=O)c1ccccc1C(=O)O	BAZ2B inh 56µM, G9a inh-1 inconclusive, JMJD2A Tudor inconclusive (no result: L3MBTL1 inh) | G9a inh-2 inconclusive
COc1ccc(C(=O)Nc2ccc(N3CCCC3)cc2)cc1OC	BAZ2B inh inconclusive, G9a inh-1 2.5µM, JMJD2A Tudor inconclusive | G9a inh-2 2.5
CCOc1ccc(S(=O)(=O)N2Cc3ccccc3CC2C(=O)Nc2ccc(NC(C)=O)cc2)cc1 (stereo not drawn)	none (no result: L3MBTL1 inh)
COc1cc(CC(=O)Nc2cccc(C(F)(F)F)c2)cc(OC)c1OC	none
COc1ccc(CNc2ncnc3cc(Cl)ccc23)cc1OC	none
COc1ccc(N(Cc2cccs2)C(=O)c2ccc(Br)o2)cc1	none (no result: L3MBTL1 inh)
O=C(O)CCC(=O)Nc1ccc(N2CCCCCC2)cc1	BAZ2B inh inconclusive, G9a inh-1 0.89µM | G9a inh-2 0.71
c1ccc2c(NC3CC3)nc(-c3ccoc3)nc2c1	none (no result: L3MBTL1 inh, BAZ2B inh, HP1b binding inh, JMJD2A Tudor) | RGS4 confirm inconclusive
CCCNC(=O)c1ccccc1NC(=O)c1nsc2ccccc12	none (no result: L3MBTL1 inh)
COc1cc(C2Nn3c(nnc3-c3ccccc3OC)S2)ccc1O (stereo not drawn)	HP1b binding inh inconclusive, G9a inh-1 0.63µM, JMJD2A Tudor 2.2µM | G9a inh-2 0.25
CCn1c(NC(=O)c2ccc(F)cc2)c2ccccc2nc1=O	none
Oc1c(C(Nc2nccs2)c2ccc(C(F)(F)F)cc2)ccc2cccnc12 (stereo not drawn)	JMJD2A Tudor 45µM (no result: L3MBTL1 inh) | JMJD2E confirm 22µM | FDH counter inactive
COC(=O)c1ccc(NC(=O)CC2Nc3cc(C)c(C)cc3NC2=O)cc1 (stereo not drawn)	none (no result: L3MBTL1 inh)
COc1ccc(CN2CCC(n3nccc3NC(=O)C3CCCC3)CC2)c(OC)c1	none (no result: L3MBTL1 inh, G9a inh-1)
O=C(Cc1ccccc1)NCc1n[nH]c(=S)n1-c1ccc(Br)cc1	G9a inh-1 inconclusive, JMJD2A Tudor inconclusive (no result: L3MBTL1 inh)
Cc1ccc(SCC(=O)NNC(=O)c2ccccc2)cc1C	none (no result: L3MBTL1 inh)
